Laboratory results from PubChem BioAssay (NCATS).
The source made the active and inactive calls. Calls come from the whole dose curve; as a rule, active = well fitted curve in the direction sought with a large enough effect (not every such curve was filed as active); inconclusive = small, poorly fitted or top-dose-only effect, or effect the other way, or another doubt; inactive = no such curve, though single readings can be large or run the other way.

target: Pyruvate kinase PKM (Homo sapiens) (UniProt P14618); assay: qHTS Assay for Activators of Human Muscle Pyruvate Kinase (AID 954); conditions: purified human muscle pyruvate kinase, luciferase-coupled luminescence, 1 h; series mostly up to 57.5 µM
Sequence (P14618 whole entry, looked up): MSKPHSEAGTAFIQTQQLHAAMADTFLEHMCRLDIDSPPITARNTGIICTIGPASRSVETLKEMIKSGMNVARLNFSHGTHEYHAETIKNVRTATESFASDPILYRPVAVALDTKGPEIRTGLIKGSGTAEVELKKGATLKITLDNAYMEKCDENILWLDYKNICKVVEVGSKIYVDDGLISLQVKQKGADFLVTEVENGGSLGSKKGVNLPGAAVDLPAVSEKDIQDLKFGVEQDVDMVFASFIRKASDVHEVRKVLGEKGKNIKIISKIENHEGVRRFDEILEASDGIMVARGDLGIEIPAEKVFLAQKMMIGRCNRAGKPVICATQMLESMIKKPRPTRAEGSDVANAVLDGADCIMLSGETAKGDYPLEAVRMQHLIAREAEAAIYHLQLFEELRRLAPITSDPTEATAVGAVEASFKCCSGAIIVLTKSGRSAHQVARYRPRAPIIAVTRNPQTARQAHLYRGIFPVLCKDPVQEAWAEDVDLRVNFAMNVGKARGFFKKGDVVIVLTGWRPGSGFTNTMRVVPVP
Method in brief: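 ATP production by PKM2 detected via luciferase luminescence after 1 h room-temperature reaction (0.1 nM enzyme, PEP at Km 0.5 mM, ADP 0.1 mM, pH 7.2 imidazole buffer). Inhibition scaled to no-enzyme control; activation referenced to 0.3 nM enzyme wells.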

| SMILES | outcome |
| --- | --- |
| O=C1C(SCCO)=C(SCCO)C(=O)c2ccccc21 | inactive |
| CC(C)(C=O)Cc1cc(C(C)(C)C)c(O)c(C(C)(C)C)c1 | inactive |
| O=C1NC(O)=NC1(c1ccccc1)c1ccccc1 | inactive |
| CN1[C@@H]2CC[C@H]1CC(OC(c1ccccc1)c1ccccc1)C2 (stereo partly drawn) | inactive |
| O=C(O)[C@@H]1C[C@@H](C(=O)O)N1 | inactive |
| NC(=O)C(=O)O | inactive |
| CC(C)NC[C@H](O)COc1cccc2[nH]ccc12 | inactive |
| CN(C)c1nc2c(Br)c(Br)c(Br)c(Br)c2[nH]1 | inactive |
| C[C@@H](NC(=O)/C(C#N)=C/c1ccc(O)c(O)c1)c1ccccc1 | inactive |
| COc1ccccc1N1CCN(CCCCNS(=O)(=O)c2cccc3c(N(C)C)cccc23)CC1 | inactive |
| Brc1c(Br)c(Br)c2n[nH]nc2c1Br | inactive |
| c1ccc(-c2ccccn2)nc1 | inactive |
| Ic1ccc(N2CCN(Cc3c[nH]c4ncccc34)CC2)cc1 | inactive |
| NCCCCCCCCCCN | inactive |
| CC(C)Cc1ccc([C@H](C)C(=O)O)cc1 | inactive |
| Fc1ccc(C(OCCCc2cnc[nH]2)c2ccc(F)cc2)cc1 | inactive |
| CCCCN1CCC(n2c(=O)[nH]c3ccccc32)CC1 | inactive |
| Cn1c(=O)c2[nH]c(-c3ccccc3)nc2n(C)c1=O | inactive |
| CCN1/C(=C/C(C)=O)Sc2ccc(OC)cc21 | inactive |
| NCCCCC(=O)O | inactive |
| N[C@H](CCCP(=O)(O)O)C(=O)O | inactive |
| O=c1[nH]c2ccccc2n1CCCN1CCN(C(c2ccccc2)c2ccccc2)CC1 | inactive |
| N[C@@H](CC(=O)O)C(=O)O | inactive |
